Measurements published in the supplement of paper PMC13380429.

Tested on: Vero E6 infected with SARS-CoV-2
Assay: morphology score (similarity to uninfected cells); higher = more like uninfected cells
Conditions: 24 h

| Structure (SMILES) | morphology score |
| --- | --- |
| C[N+](C)(C)CC(O)CC(=O)[O-] (stereo not given) [carnitine-(D/L)] (10 µM) | -0.213 |
| O=C(O)c1cc(O)c(O)c(O)c1 [gallic-acid] (10 µM) | -0.19 |
| O=C(O)C(=O)CBr [3-bromopyruvate] (10 µM) | -0.102 |
| Ic1cncc(OC[C@@H]2CCN2)c1 (10 µM) | 0.114 |
| O=C1[C@@H]2[C@H]3CC[C@H](C3)[C@@H]2C(=O)N1C[C@@H]1CCCC[C@H]1CN1CCN(c2nsc3ccccc23)CC1 [lurasidone] (10 µM) | 0.0507 |
| O=C(Nc1ccc(Cl)nc1)c1ccc(Cl)cc1 (10 µM) | 0.18 |
| C[C@@H](NCc1cc(Br)cc2nc(O)c(O)nc12)P(=O)(O)O (10 µM) | 0.0389 |
| C[C@]12Cc3c[nH]nc3C[C@@H]1CC[C@@H]1[C@@H]2CC[C@@]2(C)[C@H]1CC[C@]2(C)O [stanozolol] (10 µM) | -0.305 |
| Cc1ccccc1C(=O)Nc1ccc(C(=O)N2CCCC(N(C)C)c3ccccc32)cc1 (stereo not given) [mozavaptan] (0.833333 µM) | 0.0205 |
| N#Cc1nn(-c2c(Cl)cc(C(F)(F)F)cc2Cl)c(N)c1[S+]([O-])C(F)(F)F (stereo not given) [fipronil] (10 µM) | 0.0672 |
| N#Cc1c(O)c2c(-c3ccc(-c4ccccc4O)cc3)csc2[nH]c1=O (10 µM) | 0.0882 |
| CCOc1ccc(C[C@H]2NC(=O)CCSSC[C@@H](C(=O)N3CCC[C@H]3C(=O)N[C@@H](CCCN)C(=O)NCC(N)=O)NC(=O)[C@H](CC(N)=O)NC(=O)[C@H]([C@@H](C)O)NC(=O)[C@H]([C@@H](C)CC)NC2=O)cc1 [atosiban] (10 µM) | 0.175 |
| CC(C)(C(=O)NCC(F)(F)C(F)(F)F)C(=O)N[C@@H]1C(=O)Nc2ccccc2-c2ccccc21 (10 µM) | 0.217 |
| Cc1ccc(=O)n(-c2ccccc2)c1 [pirfenidone] (10 µM) | 0.289 |
| CC(=O)[C@H]1CC[C@H]2[C@@H]3CC[C@H]4C[C@](C)(O)CC[C@]4(C)[C@H]3CC[C@]12C [ganaxolone] (10 µM) | -0.0442 |
| CSCC[C@H](NC(=O)[C@H](Cc1ccccc1)NC(=O)CNC(=O)CNC(=O)[C@@H](N)Cc1ccc(O)cc1)C(=O)O [metenkephalin] (10 µM) | 0.247 |
| O=[N+]([O-])/N=C1\NCCN1Cc1ccc(Cl)nc1 [imidacloprid] (10 µM) | 0.114 |
| CCN1CCN(C(=O)N[C@@H](C(=O)N[C@@H]2C(=O)N3[C@@H]2SC(C)(C)[C@@H]3C(=O)O)c2ccccc2)C(=O)C1=O [piperacillin] (10 µM) | 0.11 |
| NCCS(=O)(=O)O [taurine] (10 µM) | 0.19 |
| CN(C)C(=O)c1cc2cnc(Nc3ccc(N4CCNCC4)cn3)nc2n1C1CCCC1 [ribociclib] (10 µM) | 0.244 |

| Structure (SMILES) | morphology score |
| --- | --- |
| O=C(O)CC1CC(c2ccccc2)=NO1 (stereo not given) (10 µM) | -0.0313 |
| CC(C)(C)CC(C)(C)c1ccc(O)c(Cc2ccc(Cl)cc2Cl)c1 [clofoctol] (10 µM) | 0.121 |
| COc1ccc([C@@H]2CC(=O)c3c(O)cc(O)cc3O2)cc1O [hesperetin] (10 µM) | 0.0387 |
| COc1ccc(CC(C)NCC(O)c2ccc(O)c(NC=O)c2)cc1 (stereo not given) [formoterol] (10 µM) | 0.0444 |
| CCN(CC)C(=O)/C(C#N)=C/c1cc(O)c(O)c([N+](=O)[O-])c1 [entacapone] (10 µM) | 0.149 |
| O=[N+]([O-])c1nccn1CC(O)CN1CCCCC1 (stereo not given) [pimonidazole] (10 µM) | 0.0622 |
| COc1ccc2ccc(=O)oc2c1CC=C(C)C [osthol] (10 µM) | 0.243 |
| NC(=O)c1ccc2[nH]ccc2c1 (10 µM) | 0.192 |
| C[C@H](CS)C(=O)N1CCC[C@H]1C(=O)O [captopril] (10 µM) | 0.0071 |
| COc1ccnc(C[S+]([O-])c2nc3cc(OC(F)F)ccc3[nH]2)c1OC (stereo not given) [pantoprazole] (10 µM) | -0.142 |
| CC(=O)SCCC(=O)N1[C@H](C)CCC[C@@H]1C(=O)O [methiopril] (10 µM) | 0.0927 |
| CO/N=C(\C(=O)N[C@@H]1C(=O)N2C(C(=O)[O-])=C(C[n+]3ccn4ncccc43)CS[C@H]12)c1nsc(N)n1 [cefozopran] (10 µM) | 0.0209 |
| Cc1ccccc1N1CCN(CCc2nnc3n2CCCC3)CC1 [dapiprazole] (10 µM) | 0.109 |
| CC1=C(C(=O)O)N2C(=O)[C@@H](NC(=O)[C@H](N)c3ccc(O)cc3)[C@H]2SC1 [cefadroxil] (10 µM) | -0.016 |
| CCc1cc2c(cc1CC)CC(NC[C@H](O)c1ccc(O)c3[nH]c(=O)ccc13)C2 [indacaterol] (10 µM) | 0.0532 |
| C[C@]1(O)C[C@@H](c2nc(-c3ccc4ccc(-c5ccccc5)nc4c3)c3c(N)nccn32)C1 [linsitinib] (10 µM) | 0.275 |
| C[C@]12COC(=O)C[C@@H]1CC[C@@H]1[C@@H]2CC[C@@]2(C)[C@H]1CC[C@]2(C)O [Oxandrolone] (10 µM) | 0.0356 |
| CC(C)N(CCNC(=O)CN1CCCC1=O)C(C)C [pramiracetam] (10 µM) | -0.0542 |
| O=C(NC[C@H]1CN(c2ccc(N3CCOCC3=O)cc2)C(=O)O1)c1ccc(Cl)s1 [Rivaroxaban (Xarelto)] (10 µM) | 0.193 |
| C=C1c2cccc(O)c2C(=O)C2=C(O)[C@]3(O)C(=O)C(C(N)=O)=C(O)[C@@H](N(C)C)[C@@H]3[C@@H](O)[C@H]12 [methacycline] (0.833333 µM) | 0.0945 |
